# Data taken from article PMC4336329 (PLoS ONE, 2015).
# Screen size: about 310,000 compounds; about 14,000 (4.5%) showed an effect of 50% or more. Effects have a minus sign here. What follows is part of a selection rich in strong results, with near analogues and random picks from the rest.
# Biological target: human ether-à-go-go-related gene (hERG) potassium channel (human, UniProt Q12809)
# Assay: primary screen, population patch clamp on CHO cells stably expressing hERG; higher = less effect of the substance
# 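Also: peak tail current of the secondary pulse compared with the same well before compound.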
# Sequence of human ether-à-go-go-related gene (hERG) potassium channel (Q12809 whole entry, looked up): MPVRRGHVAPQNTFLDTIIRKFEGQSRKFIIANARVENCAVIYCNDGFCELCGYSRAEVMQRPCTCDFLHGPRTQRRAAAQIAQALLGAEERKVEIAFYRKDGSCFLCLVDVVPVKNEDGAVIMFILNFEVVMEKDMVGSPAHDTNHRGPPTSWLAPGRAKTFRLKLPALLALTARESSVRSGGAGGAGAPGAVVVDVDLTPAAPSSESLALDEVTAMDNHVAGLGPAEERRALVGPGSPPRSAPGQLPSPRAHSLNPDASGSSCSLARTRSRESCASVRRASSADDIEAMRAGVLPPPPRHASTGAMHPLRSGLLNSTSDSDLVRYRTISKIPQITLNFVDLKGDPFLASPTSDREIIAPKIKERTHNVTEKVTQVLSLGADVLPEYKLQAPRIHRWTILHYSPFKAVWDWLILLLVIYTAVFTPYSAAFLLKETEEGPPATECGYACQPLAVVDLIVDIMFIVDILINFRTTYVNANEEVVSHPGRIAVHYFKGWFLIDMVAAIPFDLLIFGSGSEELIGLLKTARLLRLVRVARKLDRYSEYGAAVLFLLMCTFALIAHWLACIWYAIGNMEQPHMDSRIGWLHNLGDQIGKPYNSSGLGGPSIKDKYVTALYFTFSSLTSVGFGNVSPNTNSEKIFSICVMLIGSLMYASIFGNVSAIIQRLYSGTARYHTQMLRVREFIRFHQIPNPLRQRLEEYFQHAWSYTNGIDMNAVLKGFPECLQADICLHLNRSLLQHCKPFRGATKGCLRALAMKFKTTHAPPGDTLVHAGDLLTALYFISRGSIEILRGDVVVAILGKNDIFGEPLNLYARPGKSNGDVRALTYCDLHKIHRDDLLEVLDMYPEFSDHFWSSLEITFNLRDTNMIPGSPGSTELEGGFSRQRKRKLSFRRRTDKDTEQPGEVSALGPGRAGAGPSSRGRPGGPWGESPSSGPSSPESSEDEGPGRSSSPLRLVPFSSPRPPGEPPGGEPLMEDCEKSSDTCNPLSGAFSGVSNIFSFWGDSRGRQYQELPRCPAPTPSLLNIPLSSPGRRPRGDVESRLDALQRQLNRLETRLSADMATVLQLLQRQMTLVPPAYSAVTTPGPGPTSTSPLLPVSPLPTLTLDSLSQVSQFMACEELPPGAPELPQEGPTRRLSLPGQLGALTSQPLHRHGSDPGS
row,Structure (SMILES),"hERG current change (%, negative = inhibition) at 10uM"
1,COc1ccccc1N1CCN(CC(=O)Nc2ccc(C)c(F)c2)CC1,-23.1%
2,O=C(CSc1nnc(-c2cnccn2)n1Cc1ccco1)c1ccccc1,-16.3%
3,CN(C)CCN(Cc1ccccc1)S(=O)(=O)c1ccc(-c2ccc(=O)[nH]n2)s1,-67.4%
4,CCN(CC)CCNC(=O)c1ccc(NC(=O)c2cc(-c3ccco3)nc3ccccc23)cc1,-30.2%
5,COc1ccccc1Nc1nc(N)nc(CN2CCOCC2)n1,10.1%
6,O=C(CN(Cc1ccccc1Cl)C(=O)c1csnn1)NCc1ccc2c(c1)OCO2,-51.4%
7,CC(C)(C)[C@@H]1C=C(C(=O)N2CCN(Cc3ccc4c(c3)OCO4)CC2)O[C@H](OCc2ccc(CO)cc2)C1,-35%
8,COc1ccccc1C(=O)C1CCCN(C(=O)c2cccc(Cn3cccn3)c2)C1 (stereo not shown),-13%
9,Cc1nccn1CCCNC(=O)CC1C(=O)NCCN1Cc1ccccc1C(F)(F)F (stereo not shown),9.64%
10,Cc1ccc(C(=O)Nc2ncccc2O)cc1S(=O)(=O)N1CCCCC1,-14.3%
11,Cc1ccc(NC(=O)c2cccc(S(=O)(=O)NCc3ccccc3)c2)nc1,-50.7%
12,COC(=O)c1ccc(-c2ccco2)n1Cc1ccccc1Cl,-1.48%
13,C=CCOC(=O)C1=C[C@@H](c2coc3ccccc3c2=O)C[C@@H](OCc2ccc(CO)cc2)O1,-40.9%
14,Cc1cc2n(c(=O)c1C#N)CCCN2c1cccc(Cl)c1,-65%
15,O=C(/C=C/c1cccc([N+](=O)[O-])c1)N1CCN(c2ccc(F)cc2)CC1,-56.7%
16,CCCSc1nc(N)c(C#N)c(-c2ccc(C)cc2)c1C#N,15.7%
17,O=C(NC1CC2CCC(C1)N2Cc1ccccc1)c1ccccc1Cl (stereo not shown),-40.6%
18,CN(C)CCCN(C(=O)c1ccco1)c1nc2cc3c(cc2s1)OCO3.Cl,-43.7%
19,CCN(CC)CCN(C(=O)Cn1nnc(-c2ccc(C)o2)n1)C(C(=O)NC(C)(C)C)c1cccs1 (stereo not shown),-41.6%
20,C/C(=N\N1CCN(Cc2ccccc2)CC1)c1ccco1,-1.45%
21,Cc1c(C(=O)NNC(=O)c2ccncc2)oc2ccccc12,-5.92%
22,Oc1ccc(-c2csc(NCc3ccco3)n2)cc1,-10.2%
23,O=C1CSC(c2cn(-c3ccccc3)nc2-c2cc3ccccc3o2)N1Cc1ccccc1 (stereo not shown),-6.82%
24,O=[N+]([O-])c1ccc(C23CC4CC(CC(O)(C4)C2)C3)cc1,-37.8%

row,Structure (SMILES),"hERG current change (%, negative = inhibition) at 10uM"
1,O=C(NCCCn1ccnc1)C(Cc1ccccc1)N1C(=O)c2ccccc2C1=O (stereo not shown),-34.5%
2,COc1ccccc1C1/C(=C(\O)c2ccc3c(c2)OCCO3)C(=O)C(=O)N1Cc1cccnc1 (stereo not shown),18.9%
3,CC1CCN(c2nc3c(c(=O)[nH]c(=O)n3C)n2CC(C)CSc2nnnn2-c2ccccc2)CC1 (stereo not shown),-57.6%
4,COC(=O)c1ccc(CN2CCC(Oc3ccc(C(=O)N4CCCCC4)cc3)CC2)cc1,-51.7%
5,O=C(CSc1nnnn1-c1ccc(F)cc1)NCc1cccs1,-0.104%
6,CC1SCC(NC(=O)c2ccc(Cl)cc2)CS1 (stereo not shown),-0.992%
7,COc1ccc(CN(C)C(=O)C(Cc2ccccc2)NC(=O)c2ccccc2)c(OC)c1 (stereo not shown),-13.5%
8,COc1cc(OC)cc(-c2sc3ccc(OC)cc3c2C#CCCO)c1,10.5%
9,C/C=C/c1ccccc1OCc1ccc(C(=O)O)o1,20%
10,Cc1cc(C(=O)N2CCC(CO)(Cc3cccc(C(F)(F)F)c3)CC2)n[nH]1,-49.4%
11,O=C(CCN1C(=O)c2cccc3cccc(c23)C1=O)N1CCOCC1,19.9%
12,O=S(=O)(c1ccccc1)N(CC(O)Cn1c2ccccc2c2ccccc21)c1ccccc1 (stereo not shown),14.9%
13,CCOC(=O)c1ccccc1NC(=O)COC(=O)CN1C(=O)C2CC=CCC2C1=O (stereo not shown),-2.8%
14,Cc1cccc(CCNCc2cc3ccc(C)cc3[nH]c2=O)c1,-77.3%
15,Cn1c(CCNC(=O)c2ccccc2F)nnc1SCC(=O)Nc1ccccc1F,3.44%
16,CN(C)CCN(C(=O)c1ccc(S(=O)(=O)N(C)c2ccccc2)cc1)c1nc2ccc(Cl)cc2s1.Cl,-13%
17,Cc1ccc(C(=O)N(C)c2ccc(OCC(=O)N3c4ccc(C)cc4C4CN(C)CCC43)cc2)cc1.Cl (stereo not shown),-25.5%
18,S=C(Nc1ccccc1)N1CCN(C/C=C/c2ccccc2)CC1,-8.71%
19,Clc1ccc(OCCCNCc2ccccc2)c2ccccc12.O=C(O)C(=O)O,-1.92%
20,COc1ccc(/C(N)=N/OC(=O)c2ccc([N+](=O)[O-])c(C)c2)cc1OC,-16.5%
21,CCOc1ccc(Cc2nc(C)c(CC(=O)N3CCOCC3)c(=O)[nH]2)cc1,8.37%
22,Cc1cc(C(=O)NC2CCCc3c2cnn3-c2ccc(C)c(C)c2)no1 (stereo not shown),-42.9%
23,O=C1CC(C(=O)NC2CCCCC2)C2(CCCCC2)O1 (stereo not shown),-1.23%
24,OC(C#CCCN1CCCCC1)(c1ccccc1)c1ccccc1,-53.8%

row,Structure (SMILES),"hERG current change (%, negative = inhibition) at 10uM"
1,CCC1=Nc2cc(C(=O)NCCN3CCOCC3)ccc2Sc2ccccc21,-15.3%
2,O=C(COc1ccccc1)Nc1cc(S(=O)(=O)N2CCOCC2)ccc1N1CCCC1,-8.47%
3,COc1cccc(CC2(CO)CCN(Cc3cn(C)nc3C)CC2)c1,18.3%
4,O=C(COC(=O)CSc1ccc([N+](=O)[O-])cc1)NCCCc1ccccc1,4.5%
5,O=C(Nc1ccccc1)N(CCCN1CCOCC1)Cc1cccs1,-40.1%
6,Cc1ccc(-c2nc(CS(=O)CC(=O)NCCN(CC(C)C)CC(C)C)c(C)o2)cc1 (stereo not shown),-19.4%
7,COc1ccc(CCN(C)C2CCCN(S(=O)(=O)c3ccc(C)cc3)C2)cc1OC (stereo not shown),-78%
8,Cc1ccc(CN2CCN(CC(=O)N/N=C/c3ccc(C)o3)CC2)cc1,-64.2%
9,COc1ccc(CCN(Cc2cc3ccc(C)cc3n3nnnc23)C(C)=O)cc1OC,-32.7%
10,CN1CCN(CC(=O)Nc2ccc(Oc3ccccc3)cc2)CC1,-47.5%
11,Cc1cc(C)c(S(=O)(=O)N2CCCOC2CNC(=O)C(=O)NCc2cccs2)c(C)c1 (stereo not shown),-8.31%
12,CC(=O)c1cccc(CN2CCN(CCc3ccccc3)C(CCO)C2)c1 (stereo not shown),-53.3%
13,CCOC(=O)N1C2=NC(C(=O)OC)=C(C(=O)OC)[C@@H]3N(C)c4ccc(OC)cc4[C@]23C[C@H]1C(=O)OC,6.52%
14,Cc1cc(C)cc(NC(=O)NC2CCCCCCC2)c1,-5.07%
15,CC(=O)Oc1ccc(/C(C)=N\N2CCN(Cc3ccc(Cl)cc3)CC2)cc1,-36.8%
16,COc1ccccc1/C=N/NC(=O)CC(=O)NCc1cccnc1,7.63%
17,O=C(NCCN1CCOCC1)c1cnn2c(-c3ccccc3)cc(-c3ccccc3)nc12,-72.5%
18,O=C(COC(=O)c1ccc(S(=O)(=O)N2CCCC2)cc1)NCc1ccco1,-10.1%
19,COC(=O)c1ccc2c(=O)n(Cc3ccc4c(c3)OCO4)c(SCC(=O)N3CCCC3)nc2c1,-52.4%
20,COc1ccccc1NC(=O)NCC(c1ccco1)N1CCCCC1 (stereo not shown),14.8%
21,CN1CCc2c(C#N)c(N3CCCCC3)nc(N3CCOCC3)c2C1,-24.8%
22,O=c1c2ccccc2nc(/C=C/c2ccc(Br)cc2)n1CCCO,0.999%
23,COc1ccc(CCNC(=O)C2CCN(S(=O)(=O)c3cccc4cccnc34)CC2)cc1OC,12.1%
24,CC1=C(C(=O)OC(C)C)C(c2cncc(-c3ccc(F)cc3)c2)C(C#N)=C(N)O1 (stereo not shown),-28.6%

row,Structure (SMILES),"hERG current change (%, negative = inhibition) at 10uM"
1,COc1ccc(CNc2ncnc3cc(OC)c(OC)cc23)cc1,-3.69%
2,NC(=O)C1CCN(C(=O)CCSCc2ccc(Cl)c(Cl)c2)CC1,-13.3%
3,Cl.OCCNCc1c(OCc2ccc(Cl)cc2)ccc2ccccc12,-77.4%
4,COC(C(=O)Nc1ccc(S(=O)(=O)Nc2c(C)cccc2C)cc1)c1ccccc1 (stereo not shown),-74.6%
5,CN(Cc1ccccc1)C(=O)COC(=O)c1ccccc1Nc1ccccc1,13%
6,O=C(NC(CC(=O)N1CCN(c2ccccc2O)CC1)c1ccccc1)c1ccccc1Cl (stereo not shown),-70.6%
7,OCC[C@H]1C[C@H](O)[C@@H](O)[C@]2(OCCc3ccccc32)O1,2.59%
8,CCCCOC(=O)Cn1c(=N)n(CCN(CC)CC)c2ccccc21,-52.3%
9,COc1ccc(C2CC(=O)c3cnn(-c4nc(C)cc(C)n4)c3C2)cc1OC (stereo not shown),-4.84%
10,CCc1c(C#N)sc(C(N)=O)c1CC,13.3%
11,O=C(Nc1c(F)cc(F)cc1Br)c1cccnc1,8.61%
12,Cc1cc(Cl)ccc1C(=O)C1CCCN(C(=O)c2nonc2C)C1 (stereo not shown),-26.3%
13,COc1ccc(C(=O)CCc2ccccc2)cc1,9.03%
14,COc1ccccc1/C=C/C(=O)NC1CC2CCC1C2 (stereo not shown),-3.53%
15,CCO[C@H]1OC(C(=O)N2CCN(Cc3ccc4c(c3)OCO4)CC2)=C[C@@H](C2CCCCC2)[C@@H]1CCCO,-55.5%
16,CC1(c2ccccc2)NC(=O)N(CC(=O)Nc2cc(S(=O)(=O)N3CCOCC3)ccc2Cl)C1=O (stereo not shown),-7.82%
17,CCOC(=O)N1CCN(CC(=O)Nc2c(C(=O)OC)[nH]c3ccccc23)CC1,-10.2%
18,COc1ccccc1NC(=O)Cn1cnc2c(nc3n2CCCCC3)c1=O,-11.4%
19,COc1cc(-c2nc3sc(C)c(C)c3c(=O)o2)cc(OC)c1OC,19%
20,C/C(=C\c1ccccc1)CN1CCN(c2ccccc2F)CC1,5.01%
21,CCc1noc(C)c1C(=O)Nc1ccc(C)c(S(=O)(=O)N2CCCCCC2)c1,-45.6%
22,O=C(c1ccc2c(=O)n3c(nc2c1)CCCCC3)N1CCN(c2ccc(Cl)cc2)CC1,-48%
